# According to PubChem BioAssay (NCI):
# Compounds without any hit were thinned out: in the full panel of roughly 83,000, 20% have a hit.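 Results are percent growth after 48 hours of single-concentration exposure. 100 means growth as in untreated cells, lower positive values show inhibition; negative values down to -100 show cell death.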 Values without a mark were called inactive. Activity calls are given as the source filed them. The calls were made as follows: active = growth percent below 10; inactive = the rest.
# Columns and labels:
# Experiment in all cases: NCI-60 one-dose screen, 48 h (100 = growth as untreated, 0 = no growth, -100 = all killed)
# Conditions in all cases: 10 µM unless noted
# [1] = tested on: NCI-H226 lung
# [2] = tested on: NCI-H322M lung
# [3] = tested on: HOP-62 NSCLC
# [4] = tested on: NCI-H460 lung
# [5] = tested on: NCI-H522 lung
# [6] = tested on: A549/ATCC NSCLC
# [7] = tested on: 786-0 renal
# [8] = tested on: COLO 205 colon
# [9] = tested on: DU-145 prostate
# [10] = tested on: K-562 leukemia
# [11] = tested on: MALME-3M melanoma
# [12] = tested on: MDA-MB-231 breast
# [13] = tested on: RXF 393 renal
# [14] = tested on: SF-268 CNS
# [15] = tested on: SF-295 CNS
# [16] = tested on: SF-539 CNS
# [17] = tested on: UACC-257 melanoma
# [18] = tested on: M14 melanoma
SMILES,growth [1],growth [2],growth [3],growth [4],growth [5],growth [6],growth [7],growth [8],growth [9],growth [10],growth [11],growth [12],growth [13],growth [14],growth [15],growth [16],growth [17],growth [18]
N/C(=N\OC(=O)c1ccccc1)C(Cc1ccccc1)C(=O)NOC(=O)c1ccccc1 (configuration not stated),95.1%,89%,1.55% (active),5.54% (active),-53.7% (active),-60.3% (active),48.7%,69.3%,16.2%,-6.89% (active),59.2%,70.7%,53.4%,1.91% (active),-14.7% (active),13.6%,88.8%,48.3%
CS(=O)(=O)c1ccc(C(=O)N2N=C(c3ccccc3)CC2c2ccc3c(c2)OCO3)cc1 (configuration not stated),88.7%,99.6%,83.1%,98.5%,87.2%,80.2%,90.8%,81.4%,97.4%,59.9%,104%,96.2%,98.4%,95.2%,100%,103%,79.2%,95.7%
COc1cc2c(=O)n(CCCN(C)C)c3c4cc[nH]c4ncc3c2cc1OC,37.1%,42.6%,11.8%,17.6%,0.675% (active),44.1%,33.7%,13.2%,30.8%,54.3%,62.4%,50.8%,23.1%,28.3%,29.2%,73.3%,87.9%,40.5%
Oc1ccc(-c2nc3ccccc3s2)cc1CN(Cc1ccccn1)Cc1ccccn1,5.38% (active),9.63% (active),10.9%,2.66% (active),-7.33% (active),2.38% (active),-3.75% (active),16%,24.2%,11.8%,8.24% (active),25.3%,40.5%,17.7%,13.5%,3.91% (active),-0.146% (active),-29.7% (active)
c1ccc2c(N=NSc3ncnc4nc[nH]c34)c3ccccc3nc2c1,-23% (active),8.38% (active),-49.9% (active),2.58% (active),-74.9% (active),-24.4% (active),-5.12% (active),-95.3% (active),8.43% (active),–,-17.9% (active),5.25% (active),-20.8% (active),3.15% (active),20.1%,5.02% (active),-13.9% (active),-25.4% (active)
CC(C)(C)[Si](C)(C)OC1[C@@H](O[Si](C)(C)C(C)(C)C)[C@@H](CNC(=O)NC(=O)NC(=O)CCl)O[C@H]1n1cnc2c(NC(=O)Nc3ccccc3)ncnc21 (some centres not stated),88.2%,103%,36.7%,–,-78.6% (active),55.8%,26.6%,57.1%,87.5%,47.1%,-78.7% (active),-28.3% (active),21.9%,47.1%,-20.6% (active),82.7%,97.8%,64.7%
COc1cc(OC)c(Cl)cc1N,108%,110%,104%,103%,94.8%,105%,111%,115%,114%,95.5%,134%,94.8%,110%,104%,135%,95.4%,111%,115%
COc1cnc2c(c1)C(=O)c1c-2n(CCCN2CCCC2)c(=O)c2cc(Cl)ccc12,6.56% (active),46.6%,16.2%,-12.9% (active),4.02% (active),25.3%,-73.1% (active),10.4%,36%,-72% (active),70.3%,62.4%,30%,39.2%,23%,4.9% (active),63.6%,37.3%
